Laboratory results reported in PubChem BioAssay AID2685 (National Center for Advancing Translational Sciences (NCATS), 2010).
Screen size: about 320,000 compounds; about 2,100 (0.66%) were called active. Not shown: some 53% with an inconclusive outcome. Calls follow the shape of the dose curve; as a rule, active = well fitted inhibition curve with a large enough effect in the signal ratio, with a control signal flat (not every such curve was filed as active); inconclusive = small, poorly fitted or top-dose-only effect, or effect the other way, or a change in a side signal; inactive = flat fitted curve, though single readings scatter; the % refers to the signal ratio. Many of the other results were omitted from the sample, so actives are more common in it than they were.

assay: qHTS Assay for Lipid Storage Modulators in Drosophila S3 Cells; details: BODIPY lipid droplet fluorescence, 18-24 h, cells fed with added oleic acid; cell number change: measured here: cell count max response; series mostly up to 46.1 µM;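 as to cell number change: cells counted by Cell Tracker Red CMTPX staining in the red channel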; as to lipid storage change, negative = inhibition: % is scaled to controls: 0 for no effect and ±100 for the full control effect
Procedure, shortened: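 Laser-scanning cytometry quantifies lipid droplet accumulation (500–530 nm total intensity; droplet/cell object ratio) in oleic acid-fed (400 uM added) Drosophila S3 cells treated with a concentration series. 20 uM Triacsin C defined 100% inhibition.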
Potency is read from the fitted curve at half-maximal effect.

SMILES	Potency	cell number change [%]	lipid storage change, negative = inhibition
COc1ccc(CCC(=O)OCC(=O)Nc2ccccc2)cc1	inactive	3.15	
O=S(=O)(Cc1ccccc1)Nc1ccc(S(=O)(=O)N2CCCC2)cc1	inactive	-4.32	
COC(=O)[C@@H](Cc1ccc(O)cc1)NC(=O)[C@H]1CCC(=O)N1C(=O)OCc1ccccc1	inactive	-3.5	
CCOc1ccc(NC(=O)CSc2nc(N3CCOCC3)nc(N3CCOCC3)n2)cc1	inactive	4.32	
CC(C)(C)c1ccc(C2(C)NC(=O)N(CC(=O)NCc3cccs3)C2=O)cc1 (stereo not drawn)	5.17 µM (active)	3.77	
Cc1ccn2c(C(=O)NNC(=O)Nc3ccc(Cl)cc3)c(C)nc2c1	inactive	-7.08	
O=C1S/C(=C\c2ccccc2)C(=O)N1CC(O)Cn1c2ccccc2c2ccccc21 (stereo not drawn)	9.2 µM (active)	8.53	
CCOc1cc(/C=N/NC(=O)c2cccnc2)ccc1OC(=O)c1ccco1	inactive	-16.1	
Cc1ccc(-n2c(SCc3cn4ccsc4n3)nc3ccccc3c2=O)cc1	inactive	-7.5	
CCC(OC(=O)c1nsc(Cl)c1Cl)C(=O)NCc1cccs1 (stereo not drawn)	inactive	3.99	
CN(C)S(=O)(=O)c1cccc(C(=O)NCCOC(=O)c2cc(F)c(F)cc2Cl)c1	inactive	5.13	
CCOc1cccc2cc(C(=O)N3CC(C)OC(C)C3)c(=O)oc12 (stereo not drawn)	inactive	-8.03	
CCOC(=O)c1[nH]ncc1CN1CCCC(C(=O)c2ccc(SC)cc2)C1 (stereo not drawn)	inactive	0.969	
Cc1[nH]n(-c2ccccc2)c(=O)c1N=Nc1ccccc1C(=O)N1CCOCC1	inactive	-24.3	
CCc1ccc(NC(=O)c2nc(S(=O)(=O)Cc3ccccc3)ncc2Cl)cc1	1.16 µM (active)	-18.2	
O=S(=O)(Nc1cccc(-n2cnnn2)c1)c1cc(Br)ccc1Br	20.6 µM (active)	-10.7	
CCCCNC(=S)N/N=C/c1sccc1C	inactive	-1.93	
O=C(Nc1ccc(Cl)c([N+](=O)[O-])c1)c1ccc2c(c1)OCCO2	inactive	0.135	
CCOC(CCn1c(SCC(=O)NC2CCCC2)nc2ccccc2c1=O)OCC	inactive	7.57	
CCCCn1c(N)c(N(CCOC)C(=O)C2CCN(S(=O)(=O)c3ccc(C)cc3C)CC2)c(=O)[nH]c1=O			17.2% [at 0.0737 µM] (inactive)

SMILES	Potency	cell number change [%]	lipid storage change, negative = inhibition
O=C1[C@@H]2Cc3c([nH]c4ccccc34)C(c3ccccc3)N2C(=O)CN1C1CC1 (stereo partly drawn)	4.11 µM (active)	-19.8	
O=C(Nc1nncs1)c1ccc2c(c1)OCO2	4.61 µM (active)	11.7	
CCCCOc1ccc(C(=O)N2CCNC(=O)C2CC(=O)OC(C)C)cc1 (stereo not drawn)	inactive	7.09	
O=C(CN1C(=O)CSC1=O)Nc1ccc(N2CCOCC2)cc1	20.6 µM (active)		
CC1CCCCN1C(=O)/C(=C\c1ccccc1)c1ccccc1 (stereo not drawn)	inactive	7.23	
COc1ccc(OC)c(S(=O)(=O)N2CCCC(C(=O)N3CCC(C(N)=O)CC3)C2)c1 (stereo not drawn)	inactive		
CCN1C(=O)[C@@H]2[C@@H](c3ccc(-c4ccc(F)cc4)cc3)N3CCC[C@@]3(C(=O)OC)[C@@H]2C1=O	inactive	-18.3	
NC(=O)N/N=C/CCc1ccccc1	inactive	7.84	
CCOCCCNc1nc(-c2ccccc2)nc2ccccc12	4.61 µM (active)	9.97	
Cc1cc(C)c(OCCCCCNCCO)c(C)c1	25.9 µM (active)	-17.5	
CCCN1CCN(C(=O)C2CCN(c3ncnc4c3nc3n4CCCCC3)CC2)CC1	inactive	-18.8	
Cc1ccc(CCNC(=O)C2CCCN(S(=O)(=O)N3CC(C)CC(C)C3)C2)cc1 (stereo not drawn)	inactive	-24.2	
COC(=O)COc1ccc(S(=O)(=O)Nc2ccc(C(N)=O)cc2)cc1	inactive	10.2	
CSc1sc(C(=O)OC(C)C)c2c1C(=O)CC(C)(C)C2	inactive	-5.28	
C=CCNC(=O)/C(C#N)=C\c1cc(Cl)c(O)c(OCC)c1	inactive	2.03	
Cc1cc(C)nc(N2CCC(C(=O)NC3CC3)CC2)n1	0.58 µM (active)	11.7	
S=C(NCC1CCCO1)NC12CC3CC(CC(C3)C1)C2 (stereo not drawn)	inactive	5.13	
C=CCN1C(=O)C2(OCCCO2)c2cc(Cl)ccc21	4.11 µM (active)	7.73	
CN(C)CCOc1ccccc1-c1ccccc1	23.1 µM (active)	-29.9	
CC(C)n1c(SCC(=O)N2CCN(C)CC2)nc2c1c(=O)n(C)c(=O)n2C	inactive	1.32	

SMILES	Potency	cell number change [%]	lipid storage change, negative = inhibition
COc1cc(=O)[nH]c(SC(C)C(=O)Nc2nc3c(s2)CCCC3)n1 (stereo not drawn)	inactive	7.98	
CCCS(=O)(=O)c1nc(S(=O)(=O)c2ccc(C)cc2)c(NCCCN(C)C)s1	inactive	6.73	
O=C1CC(c2ccco2)CC(O)=C1C=Nc1cc(Cl)ccc1Cl (stereo not drawn)	inactive	10.5	
O=C(Nc1ccc2c(c1)OCCO2)c1ccc(Cl)cc1Cl	inactive	-12.4	
CC(NC(=O)c1ccccc1)C(=O)NC1=NCCS1 (stereo not drawn)	inactive	-3.51	
CC(=O)N/C(=C/c1ccccc1)C(=O)NCCO	inactive	7.72	
CC(C)CC(=O)Nc1cccc(-c2nc3ncccc3o2)c1	inactive	-6.34	
COC(C#CCCN(C)C)(c1ccccc1)c1ccccc1	inactive	-1.59	
COc1ccc(C(=O)NC(=S)NNC(=O)c2ccco2)cc1	inactive	-19.8	
COc1ccc(C(=O)N/C(=C\c2cn(C)c3ccccc23)C(=O)N2CCN(C)CC2)cc1	inactive	12.5	
CC(C)(C)NC(=O)CN(C(=O)C(=O)Nc1ccc2c(c1)OCCO2)C(C)(C)C	inactive	-1.34	
Cc1noc(C)c1CCC(=O)NC1CCCN(Cc2ccc(CC(C)C)cc2)C1 (stereo not drawn)	inactive		
COCCNC(=O)C1CCN(S(=O)(=O)c2ccccc2)CC1	inactive	-5.9	
O=C(CCc1nnc2n(Cc3ccc(Cl)cc3)c(=O)c3ccccc3n12)NCCCN1CCOCC1	inactive		
Cc1ccc(S(=O)(=O)NNC(=O)C2CCN(S(=O)(=O)c3ccc(C)cc3)CC2)cc1	inactive	1.57	
COc1ccc(NC(=O)Nc2nnc(-c3cccs3)s2)cc1	inactive	-11.4	
CC(=O)Nc1ccc(SCCN2CC[C@@H](C(C)(C)C)CCC2=O)cc1	inactive	-1.32	
COc1ccccc1NC(=O)C(C)OC(=O)CCCN=C1NS(=O)(=O)c2ccccc21 (stereo not drawn)	inactive		
O=C(NCc1ccc2c(c1)OCO2)c1nc(S(=O)(=O)Cc2ccccc2)ncc1Cl	inactive		
Cc1cc(C)c(S(=O)(=O)N2CCN(C(=O)N3CCOCC3)CC2)c(C)c1	3.66 µM (active)	-4.21	
